High-throughput results: PubChem BioAssay, The Scripps Research Institute Molecular Screening Center
Hits are enriched below; roughly 1.1% of the tested compounds scored in any of these assays.
SRC2 inh: inhibits human steroid receptor coactivator 2 | Q15596 | HEK293 GAL4-SRC2 luciferase reporter, luminescence | inhibition, % at 9 µM | 370,000 tested, 0.17% active;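 active = inhibition above the mean inhibition of all tested compounds plus 3 SD, set per campaign, cut at about 52% in these data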;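 note: 0% = DMSO treated cells and 100% = cells given Gossypol at 36 µM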
NCOA1 inh: human NCOA1 inhibition | HEK293 GAL4-SRC1 luciferase reporter, luminescence | inhibition, % at 3.6 µM | 360,000 tested, 0.12% active;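 active = inhibition above the campaign mean plus 3 SD, with each screening campaign given its own cutoff, cut at about 60% in these data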;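 note: 0% = DMSO treated cells and 100% = gossypol at 36 µM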
GalR3 antagonist: human GalR3 antagonism. O60755. HEK293 GalR3-CNG cAMP membrane potential fluorescence; galR3 body fused to GalR1 C-terminus. inhibition, % at 3 µM. 360,000 tested, 0.44% active;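 active = inhibition above the screen-wide average plus 3 SD, cut at about 13% in these data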;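 note: forskolin and galanin both at EC90 stimulate the cells; cAMP rise reported by CNG channel membrane potential dye signal; 0% = forskolin plus galanin with DMSO and 100% = forskolin alone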
LRH-1 inv ag: NR5A2 inverse agonism in reporter assay | O00482 | 360,000 tested, 0.13% active | AID 602396 | HEK293T StAR-luciferase reporter, LRH-1 transfected, 24 h | inhibition, % at 3.6 µM;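 active = inhibition above the mean inhibition of all tested compounds plus 3 SD, cut at about 73% in these data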;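 note: 0% = DMSO wells and 100% = reporter-only cells lacking LRH-1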
COUP-TFII inh: NR2F2 (human) inhibition, primary screen; P24468; HEK293T NGFI-A luciferase reporter, luminescence; inhibition, % at 8.6 µM; 370,000 tested, 0.7% active; AID 686940;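 active = inhibition above a per-plate cutoff, mean inhibition of test wells between control levels plus 3 SD, cut at about 38% in these data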;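 note: cells cotransfected with COUP-TFII expression vector driving the NGFI-A reporter; 0% = median of COUP-TF2 test wells and 100% = reporter-only cells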
NCOA3 inh: inhibitors of human steroid receptor coactivator 3 (SRC3). Q9Y6Q9. HEK293 GAL4-SRC3 luciferase reporter, luminescence. inhibition, % at 3.6 µM. 360,000 tested, 0.17% active. AID 588352;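 active = inhibition above a per-campaign cutoff, the mean of all compounds plus 3 SD, cut at about 60% in these data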;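 note: 0% = DMSO-treated cells and 100% = gossypol-treated cells at 36 µM; higher means less SRC3-driven luciferase light from the GAL4 reporter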
VP16 Luc counter: VP16 inhibition counter-screen for COUP-TFII. AID 687007. shares compounds with COUP-TFII inh. 2,500 tested, 25% active. inhibition, % at 8.5 µM. HEK293 Gal4-VP16 luciferase reporter, luminescence; in the data active = inhibition above about 13%
COUP-TFII conf: confirmation of human COUP-TFII (NR2F2) inhibitors. shares compounds with COUP-TFII inh. HEK293 NGFI-A luciferase reporter, luminescence. inhibition, % at 8.5 µM. 2,500 tested, 45% active. AID 687008;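 active = mean inhibition over three repeats above a set limit taken from the earlier primary screen, cut at about 38% in these data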;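 note: 100% = cells given the luciferase reporter alone without the COUP-TF2 vector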
* = called active by the depositor; nt = no result given.

SMILES	SRC2 inh	NCOA1 inh	GalR3 antagonist	LRH-1 inv ag	COUP-TFII inh	NCOA3 inh	VP16 Luc counter	COUP-TFII conf
CCc1nc2ccc(C(=O)Nc3cc(-c4ccccc4)ccc3OC)cn2c1N(CCN(C)C)CC1CC1	21.9	4.4	-0.4	5.3	1.1	-24.0	nt	nt
COC(=O)c1cc(C(c2ccccc2O)C2CCC(C)(C)O2)n2ccccc12 (stereo unspecified)	-31.7	nt	nt	nt	-14.3	nt	nt	nt
O=Nc1ccc(O)c2ncccc12	20.0	-214.3	1.1	11.0	53.5*	-91.7	5.4	40.6*
COc1ccc(CN2CCN(C(=O)c3ccc(S(=O)(=O)NCc4ccco4)cc3)CC2)cc1	11.2	15.7	-1.6	39.7	45.2*	7.3	4.8	30.6
c1ccn(-c2ccc(-c3noc(CCc4ccncc4)n3)cc2)c1	10.8	nt	nt	nt	50.8*	nt	-24.1	19.9
COc1ccc(-c2cn(-c3ccc(OC)cc3)c3[n+]2-c2ccccc2CC3)cc1	-15.7	46.9	0.0	71.6	62.4*	69.2*	12.0	55.2*
COc1cccc(C(=O)N[C@H](C(=O)N2CCC[C@H]2C(=O)NCc2ccccc2)C(C)C)c1	2.9	nt	-6.3	nt	-15.2	nt	nt	nt
Cc1cc(=O)n(-c2ccc(O)cc2)[nH]1	20.0	12.9	-3.3	18.1	41.5*	32.0	-5.3	-15.3
COc1cccc(/C=N/Nc2ccc(S(=O)(=O)O)cc2)c1O	6.1	7.8	-5.9	-4.3	-12.5	-6.2	nt	nt
Cc1c(C(=O)Nc2ccncc2)sc2nc(-c3ccccc3)cn12	11.2	6.7	nt	-36.1	51.7*	7.3	-41.0	11.5
O=C(CN1CCOCC1)Nc1nc(-c2ccc3c(c2)CCN3S(=O)(=O)c2ccccc2)cs1	15.9	9.4	1.5	-2.6	42.4*	24.8	0.1	14.8
OC[C@H]1O[C@@H](n2cnc3c(NC4CCCC4)ncnc32)[C@H](O)[C@@H]1O	-34.3	-27.4	3.2	1.1	-51.7	-25.0	nt	nt
CC(C)[C@@H]1CC[C@@H](C)C[C@H]1OC(=O)C[n+]1cc(-c2ccc(Cl)cc2)n2c1CCCCC2	9.3	11.2	-5.5	23.4	24.0	36.9	nt	nt
CCCCCCCCN1C(=O)N2Cc3ccc(C)cc3C2CS1(=O)=O (stereo unspecified)	-2.3	nt	nt	nt	11.5	nt	nt	nt
C=CCCC1CN(Cc2ccc(OC)cc2)S(=O)(=O)c2c(Oc3cc(C)c(C)c(C)c3)cccc2O1 (stereo unspecified)	19.1	nt	-4.7	nt	-8.4	nt	nt	nt
Cc1onc(C(=O)N2CCN(C(c3ccc(F)cc3)c3ccc(F)cc3)CC2)c1[N+](=O)[O-]	nt	nt	nt	nt	26.8	nt	nt	nt
CCOc1cccc(C2C(C(=O)c3ccc(C)o3)=C(O)C(=O)N2c2nnc(C)s2)c1 (stereo unspecified)	7.2	-3.2	-3.4	-48.0	-8.2	4.1	nt	nt
Cc1ccc(C(=O)O/N=C(\N)c2ccccn2)cc1C	42.4	-33.7	-3.9	-11.1	50.4*	-11.4	-70.4	-1.0
Cc1ccc(-c2noc(Cn3nc(C(=O)O)c4ccccc4c3=O)n2)cc1	7.1	-5.7	-7.9	0.7	7.7	7.5	nt	nt
Cc1ccc(NC(=O)Cc2cccc(OC(F)(F)F)c2)c(S(=O)(=O)N2CCOCC2)c1	-12.3	nt	nt	nt	8.4	nt	nt	nt
O=C(CCn1nnc2ccccc21)N1CCN(c2ccc(F)cc2)CC1	7.6	nt	nt	nt	-1.2	nt	nt	nt
CC(C)OCCCNc1ncnc2c1[nH]c1ccccc12	4.1	5.1	-6.8	13.0	65.9*	6.9	-33.8	37.2
CCN(CC)S(=O)(=O)c1cc(NC(=O)c2ccc(-n3cncn3)c([N+](=O)[O-])c2)ccc1C	27.3	-18.3	-1.1	10.2	54.0*	16.7	3.9	23.2
O=C(Nc1nccs1)c1cc2c(s1)CCCCC2	58.4*	-11.3	-7.8	-5.0	41.7*	7.2	-55.3	-9.8
COc1ccccc1-c1cc2nc(-c3ccccc3)cc(N3CCN(C(=O)c4ccoc4)CC3)n2n1	14.0	24.1	-6.5	36.3	87.4*	29.2	9.9	60.2*
SMILES	SRC2 inh	NCOA1 inh	GalR3 antagonist	LRH-1 inv ag	COUP-TFII inh	NCOA3 inh	VP16 Luc counter	COUP-TFII conf
Cc1nc2cc(C(=O)N3CCN(C(=O)C(Cl)Cl)CC3)ccc2n1C1CCCC1	15.2	nt	nt	nt	3.6	nt	nt	nt
CC(C)[C@H]1/C(=C/C2CC2)N2C(=O)C[C@H](c3cccc(C(F)(F)F)c3)N=C2N1Cc1ccc2c(c1)OCO2	nt	nt	nt	nt	7.3	nt	nt	nt
COc1ncc(-c2ccc(N3C(c4ccsc4)=Cc4ccccc4C3CC(C)=O)cc2)cn1 (stereo unspecified)	-23.5	nt	-6.8	-13.1	-7.9	nt	nt	nt
CC(C)(C)c1ccc(-c2nnc(SCC(=O)Nc3cccc4ccccc34)n2Cc2ccco2)cc1	-11.2	nt	nt	nt	37.8*	nt	4.3	11.1
Cc1nc(N)nc(N)c1/C=C/C(C)(C)c1ccc(Cl)cc1	22.4	70.0*	-10.7	44.9	47.4*	48.9	27.9*	23.2
COCCCN=C1NN=C(c2cc(C)n(-c3ccccc3F)c2C)CS1	-53.4	-42.2	-6.2	-113.5	4.5	-30.8	nt	nt
O=C(C1CCC(CNS(=O)(=O)c2cccs2)CC1)N1CCN(c2ccc(Cl)cc2)CC1 (stereo unspecified)	14.5	31.2	-9.0	4.7	60.3*	44.9	4.1	59.5*
C[C@H]1C(=O)N2[C@@H](C[C@]3(c4c[nH]c5ccccc45)c4ccccc4N(S(=O)(=O)c4ccccc4)[C@H]23)C(=O)N1C	nt	nt	nt	nt	0.6	nt	nt	nt
CCc1ccc(C(=O)OCC(=O)c2c(N)n(CC(C)C)c(=O)n(C)c2=O)cc1	3.9	2.1	-11.0	12.1	46.9*	2.4	6.9	18.9
O=C(NC1CCCCN(Cc2cccc(Cl)c2)C1=O)c1cccs1 (stereo unspecified)	-0.6	nt	nt	nt	-43.7	nt	nt	nt
CCC(=O)Nc1ccc2c(c1)C(=O)N(C)[C@@H]1CC[C@@H](CC(=O)NCCN3CCCCC3)O[C@H]1CO2	28.8	nt	nt	nt	-8.7	nt	nt	nt
CCOC(=O)Cc1nn(Cc2nc(-c3ccc(C#N)cc3)cs2)c(=O)c2ccccc12	23.2	3.2	-0.3	-11.3	39.4*	10.5	16.8*	16.7
CC1(C)N=C(N)N=C(N)N1c1cc(Cl)ccc1Cl	-1.5	-5.2	1.3	12.6	-5.7	-3.6	nt	nt
Cc1nc2c(-c3ccccc3)cnn2c(N)c1-c1ccccc1	52.8*	71.8*	-7.9	60.5	69.4*	66.8*	9.2	72.3*
Cc1ncccc1C(=O)N1CCCC(c2cc(C(=O)Nc3ccc(C(C)(C)C)cc3)no2)C1 (stereo unspecified)	6.0	-1.2	-6.0	19.1	40.0*	-2.6	-11.1	-4.8
C/C(=N\NC(N)=S)C1C2C3CC4C5CC(C42)C1C53 (stereo unspecified)	31.2	20.9	-8.1	28.9	56.7*	38.7	11.4	43.1*
CC(=O)N[C@@H](C)CCc1ccc(Oc2ccc(OC(C)C)nc2)cc1	nt	nt	nt	nt	39.1*	nt	-31.9	0.8
O=C(C(=Cc1ccccc1)CN1CCCCC1)c1ccccc1	22.3	18.4	-6.9	77.3*	51.6*	-7.6	72.3*	95.2*
C[C@@H]1CN([C@@H](C)CO)C(=O)CCCn2cc(nn2)CO[C@H]1CN(C)C(=O)Nc1ccc(C(C)(C)C)cc1	7.5	nt	-2.3	nt	-4.9	nt	nt	nt
Cc1ccc(-c2nc3c(C)cc(Br)cn3c2Cc2ccccc2C(F)(F)F)cc1	-1.4	nt	-7.0	nt	3.9	nt	nt	nt
